Measured values: PubChem BioAssay (NCATS)
Results filed as inconclusive are left out. The source made the active and inactive calls. Calls follow the shape of the dose curve; as a rule, active = well fitted curve in the direction sought with a large enough effect; inconclusive = small, poorly fitted or top-dose-only effect, or another doubt; inactive = no such curve, though single readings can be large; an effect the other way counts as inactive or inconclusive.

Assays:
[1] = molecular target: Glutathione peroxidase 1 (Homo sapiens) (UniProt P07203); experiment: Primary qHTS Assay for Inhibitors of Recombinant Selenoprotein Glutathione Peroxidase 1 (GPX1) (AID 1845191); also: nearly all actives have a fitted effect of over 65% in size; as to activity, negative = inhibition: % is scaled to controls: 0 for no effect and ±100 for the full control effect
In short: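 Recombinant GPX1 (10 nM final) was preincubated with compound for 30 min at room temperature, then reacted with 1 mM GSH, 0.5 mM CHP, 0.5 mM NADPH and 100 nM glutathione reductase; NADPH fluorescence (340/450 nm) was read at 0 and 15 min.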

[2] = molecular target: Phospholipid hydroperoxide glutathione peroxidase GPX4 (Homo sapiens) (UniProt P36969); experiment: Primary qHTS Assay for Inhibitors of Recombinant Selenoprotein Glutathione Peroxidase 4 (GPX4) (AID 1845192); also: nearly all actives have a fitted effect of over 65% in size; as to activity change, negative = inhibition: series mostly up to about 50 µM; % is scaled to controls: 0 for no effect and ±100 for the full control effect
In short: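 GR-coupled readout: 100 nM GR, 1 mM GSH, 0.5 mM NADPH; NADPH fluorescence (ex 340/em 450 nm) read at t=0 and after 15 min RT. GPX4 200 nM, preincubated 30 min with compound; substrate 0.5 mM CHP.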

[3] = molecular target: Luciferin 4-monooxygenase (Photinus pyralis) (UniProt P08659); experiment: Primary firefly luciferase (FLuc) qHTS assay for identification of artifact compounds. (AID 1845220); also: nearly all actives have a fitted effect of over 60% in size;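 as to activity change, negative = inhibition: series mostly up to about 54 µM; plate controls were DMSO vehicle for no effect and no enzyme for full effect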
In short: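 qHTS, 15 min compound preincubation with substrate (10 uM luciferin, 10 uM ATP) at RT, then 10 nM FLuc; 5 min; luminescence; % inhibition vs no-enzyme/DMSO controls, 4-parameter Hill fit.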

[4] = Primary fluorescence-based thiol-reactive (MSTI) qHTS assay for identification of artifact compounds. (AID 1845221); also: nearly all actives have a fitted effect of over 65% in size; also: potency is read from the fitted curve at half-maximal effect;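 as to activity change, negative = thiol reactive: series mostly up to about 54 µM; thiol-reactive compounds lower the probe fluorescence signal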
In short: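 Curve-fitted percent inhibition (4-parameter Hill) derived from fluorescence, Ex 525/Em 598 nm, scaled with Acetyl-MSTI and MSTI; 1 h incubation at room temperature.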

[5] = system: Nanoluciferase (engineered Oplophorus gracilirostris luciferase); experiment: Primary Nanoluciferase (NLuc) qHTS assay for identification of artifact compounds. (AID 1845222);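 also: series mostly up to about 54 µM; 0% = DMSO and -100% = no enzyme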
In short: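 Luminescence read-out of secreted NLuc in S16 cell conditioned medium (1:55); compounds tested with 15 min RT preincubation, then Nano-Glo substrate 1:100, 5 min. % inhibition vs no-enzyme and DMSO controls, 4-parameter Hill fit.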

[6] = Primary redox qHTS assay for identification of artifact compounds. (AID 1845223);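 also: 0% = DMSO and 100% = reference compound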
In short: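 Amplex Red (25 uM) and HRP (250 mU/mL) in HBSS, with compounds for 15 min, then 250 uM DTT for 30 min, room temperature, dark. Fluorescence 525/598 nm read; normalized to DMSO and 10 uM DA3003; Hill fit.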

Phospholipid hydroperoxide glutathione peroxidase GPX4 (Homo sapiens), sequence (P36969 whole entry, looked up): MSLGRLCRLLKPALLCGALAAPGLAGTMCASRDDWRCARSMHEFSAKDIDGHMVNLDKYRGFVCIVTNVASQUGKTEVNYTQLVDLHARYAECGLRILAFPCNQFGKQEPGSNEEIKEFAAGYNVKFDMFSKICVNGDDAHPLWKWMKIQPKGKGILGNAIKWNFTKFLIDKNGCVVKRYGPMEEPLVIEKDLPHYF
Glutathione peroxidase 1 (Homo sapiens), sequence (P07203 whole entry, looked up): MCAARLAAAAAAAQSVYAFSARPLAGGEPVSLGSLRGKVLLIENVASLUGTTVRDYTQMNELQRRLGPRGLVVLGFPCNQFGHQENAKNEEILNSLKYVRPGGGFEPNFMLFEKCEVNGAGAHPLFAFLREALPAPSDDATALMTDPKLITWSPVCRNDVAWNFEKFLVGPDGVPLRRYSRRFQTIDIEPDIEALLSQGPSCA

CC1=CC[C@]2(C(=O)O[C@@H]3O[C@H](CO[C@@H]4O[C@H](CO)[C@@H](O[C@@H]5O[C@@H](C)[C@H](O)[C@@H](O)[C@H]5O)[C@H](O)[C@H]4O)[C@@H](O)[C@H](O)[C@H]3O)CC[C@]3(C)C(CCC4[C@@]5(C)C[C@@H](O)[C@H](O)[C@@](C)(CO)C5CC[C@]43C)C2C1C (stereo partly specified)
inactive: Potency [1] | Potency [2] | activity change, negative = inhibition [3] 0.527% [at 11.6 µM] | activity change, negative = thiol reactive [4] 137% [at 11.5 µM] | activity, negative = inhibition [5] 3.97% [at 11.6 µM]

C=CCc1ccc(O[C@@H]2O[C@H](CO)[C@@H](O)[C@H](O)[C@H]2O)c(OC)c1
inactive: Potency [1] | Potency [2] | Potency [3] | Potency [5]
active: Potency [4] 7.36 µM

Cn1c(=O)c2nc(/C=C/c3cccc(Cl)c3)n(C)c2n(C)c1=O
inactive: Potency [1] | Potency [2] | Potency [3] | Potency [4] | Potency [5]

C=C1CCC2(OC1)OC1CC3C4CC=C5CC(O)CC(O[C@@H]6OC[C@@H](O)[C@H](O)[C@H]6O)C5(C)C4CCC3(C)C1(O)C2C (stereo partly specified)
inactive: Potency [1] | Potency [2] | Potency [3] | Potency [4] | Potency [5]

C[C@@H]1O[C@@H](O[C@H]2[C@H](O[C@H]3CO[C@@H](O[C@H]4CC[C@@]5(C)C(CC[C@]6(C)C5CC[C@]57OC[C@@]8(CC[C@](C)(CO)CC85)[C@H](O)C[C@]76C)C4(C)C)[C@H](O[C@@H]4O[C@H](CO)[C@@H](O)[C@H](O)[C@H]4O)[C@H]3O)O[C@H](CO)[C@@H](O)[C@@H]2O)[C@H](O)[C@H](O)[C@H]1O (stereo partly specified)
inactive: Potency [1] | Potency [2] | activity change, negative = inhibition [3] 0.85% [at 11.6 µM] | activity change, negative = thiol reactive [4] 26.5% [at 11.5 µM] | activity, negative = inhibition [5] -0.449% [at 11.6 µM]

CO[C@@H](Cc1ccc(OCCc2nc(-c3ccccc3)oc2C)c2ccsc12)C(=O)O
inactive: Potency [1] | Potency [2] | Potency [3] | Potency [4] | Potency [5]

CC1(C)CCCC2(C)C3=C(C(=O)OC3O)C(O)CC12 (stereo unspecified)
inactive: Potency [1] | Potency [2] | Potency [3] | Potency [4] | Potency [5] | Potency [6]

CCn1nnnc1NCc1ccc(C(C)C)cc1
inactive: Potency [1] | Potency [2] | Potency [3] | Potency [4] | Potency [5] | Potency [6]

C=CC1(C)C=C2C(=O)CC3C(C)(C)CCCC3(C(=O)O)C2(O)CC1 (stereo unspecified)
inactive: Potency [1] | Potency [2] | Potency [3] | Potency [4] | Potency [5] | Potency [6]

COC(=O)[C@]12C(=O)C(C)=C(O)[C@@]1(C)C(C)=CC1[C@@]34CC[C@@H](OC(C)=O)C(C)(C)C3[C@H](C[C@]12C)OC4=O (stereo partly specified)
inactive: Potency [1] | Potency [2] | Potency [3] | Potency [4] | Potency [5] | Potency [6]

C=C1CC23CC1(O)CCC2C1=CC2OC(=O)C(C)(C2O)C1C3C(=O)O (stereo unspecified)
inactive: Potency [1] | Potency [2] | Potency [3] | Potency [4] | Potency [5] | Potency [6]

CC(=O)OC[C@]12[C@H](OC(C)=O)C(=O)[C@@H]3[C@@H](OC(C)=O)[C@@]14O[C@@]3(C)COC(=O)c1cccnc1[C@@H](C)[C@H](C)C(=O)O[C@@H]([C@H](OC(C)=O)[C@@H]2OC(C)=O)[C@]4(C)O
inactive: Potency [1] | Potency [2] | Potency [3] | Potency [4] | Potency [5] | Potency [6]
